Our source for the growth values is PubChem BioAssay (NCI).

Compounds without any hit were thinned out: in the full panel of roughly 83,000, 20% have a hit.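 Testing used 96-well plates and a 48-hour single-concentration exposure. Example: -40 means 40% of the starting cells died.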 Unmarked numbers belong to inactive results. Active and inactive are the calls of the source. The calls were made as follows: active = growth percent below 10; inactive = the rest.

Common to all, as to assay: NCI-60 one-dose screen, 48 h (100 = growth as untreated, 0 = no growth, -100 = all killed)
What all share (conditions): 10 µM unless noted

The test system of assay [1] is NCI-H23 lung.
For assay [2], the system named is NCI-H226 lung.
The test system of assay [3] is NCI-H322M lung.
Assay [4] deals with HOP-62 NSCLC.
Assay [5] relates to NCI-H460 lung.
For assay [6], the system named is HOP-92 NSCLC.
In assay [7] the test system is NCI-H522 lung.
For assay [8], the system named is A549/ATCC NSCLC.
For assay [9], the system named is 786-0 renal.
In assay [10] the test system is COLO 205 colon.

For `O=C(COc1ccc(-c2nc3cc(Cl)c(Cl)cc3[nH]2)cc1)N=Nc1c(O)[nH]c2ccccc12`, the growth was 31.8% in [1]; -30.2% (active) in [2]; 4.51% (active) in assay [3]; 50.1% in assay [4]; -69.6% (active) in [5]; -33.3% (active) in [6]. Moreover, the growth is 13.6% in [7], 29% in assay [8], -44.8% (active) in assay [9] and 12.6% in assay [10].
`O=C(N=Nc1c(O)[nH]c2ccc(Br)cc12)c1cc(-c2ccccc2)on1`: the growth is 96.9% in assay [1]; 99.8% in [2]; 108% in assay [3]; 102% in assay [4]; 101% in [5]; 96.8% in assay [6]. In addition, the growth is 85% in [7], 103% in assay [8], 105% in assay [9] and 125% in assay [10].
For the compound `c1csc(C2=NN3C(C2)c2ccccc2OC3c2ccncc2)c1` (stereo not given), the growth is 89.8% in [1]; 85.8% in assay [2]; 93.1% in [3]; 106% in assay [4]; 100% in [5]; 87.4% in assay [6]. The growth in assay [7] was 87%; in assay [8], 96.2%; in [9] it was 98.7%; in assay [10], 112%.
For `COc1ccc(/C=C\c2cc(OC)c(OC)c(OC)c2)cc1OCC(=O)Nc1ccc2nc(C)sc2c1`, the growth was 37.6% in [1]; 24.8% in assay [2]; 69.9% in assay [3]; 44.4% in assay [4]; 24.5% in assay [5]; 52% in assay [6]. In addition, the growth in assay [7] is -2.14% (active); in assay [8], 30.5%; in assay [9] it was 79.6%; in assay [10] it was 75%.
Turning to `CC(C)(C)c1cc(/C=N\NC(=O)/C=C/C=C/c2ccc3c(c2)OCO3)c(O)c(C(C)(C)C)c1`, the growth in assay [1] is 90.5%; in [2], 75.9%; in assay [3] it was 63.5%; in assay [4], 66.8%; in assay [5] it was 39.6%; in assay [6], 88.5%. For the same compound, the growth is 80.1% in assay [7], 87.5% in assay [8], 85.4% in assay [9] and 94% in assay [10].
Regarding `Cc1[nH]c(-c2cc(N)ccc2Cl)c2c1C(=O)CCCC2`, the growth in assay [1] was 36.3%; in [2], 36.1%; in assay [3], 40.8%; in [4] it was 15.9%; in assay [5] it was 57.3%; in assay [6], 24.5%. Moreover, the growth was 16.2% in [7], 45.2% in assay [8], 40.1% in [9] and 22.6% in [10].
As for `CCc1nc(N)nc(N)c1C#CC(C)c1cc(-c2ccnc(C)c2)c2oc(C)nc2c1` (stereo not given), the growth is 5.82% (active) in assay [1]; 44.7% in [2]; 25.3% in assay [3]; -2.79% (active) in [4]; 2.7% (active) in assay [5]; -0.67% (active) in assay [6]. In addition, the growth is 18.2% in [7], 3.87% (active) in [8], 6.31% (active) in assay [9] and 0.792% (active) in [10].
On to `CN(CCCCCl)P(=O)(OCc1ccc([N+](=O)[O-])o1)C(F)(F)c1ccc(CC(=O)NC[C@@H](O)/C=C\[C@@H](O)[C@H](CO)Cc2ccccc2)cc1` (stereo not given in full), for which the growth in assay [1] is 92.8%; in assay [2], 95.6%; in [3], 96.6%; in assay [4], 96.6%; in [5], 102%; in assay [6], 135%. Besides, the growth in assay [7] was -2.39% (active); in assay [8] it was 85.3%; in assay [9] it was 107%; in assay [10] it was 103%.
On to `CN1CCN(Cc2ccc(NC(=O)c3cncc(C#Cc4cncn5ccnc45)c3)cc2C(F)(F)F)CC1`, for which the growth was 63.1% in [1]; 34.4% in assay [2]; 105% in [3]; 81.4% in [4]; 64.3% in assay [5]; 38.8% in [6]. Moreover, the growth in assay [7] was 47.3%; in assay [8] it was 74%; in assay [9] it was 87.5%; in assay [10], 32.3%.
As for `COC(=O)c1cccc(NC(=O)c2ccc(-c3cccc(N)c3)o2)c1`, the growth was 97.5% in assay [1]; 85.8% in assay [2]; 101% in [3]; 104% in assay [4]; 102% in assay [5]; 106% in [6]. The growth was 81.8% in assay [7], 100% in assay [8], 109% in assay [9] and 112% in assay [10].
As for `CCOC(=O)c1cc(C(=O)c2ccc(O)c(O)c2)n2ccc(-c3ccn4c(C(=O)c5ccc(O)c(O)c5)cc(C(=O)OCC)c4c3)cc12`, the growth in [1] is 96.7%; in [2], 107%; in [3], 94.3%; in assay [4] it was 99.7%; in assay [5], 101%; in [6], 45.7%. Besides, the growth was 82.7% in assay [7], 92.3% in assay [8], 87% in assay [9] and 102% in assay [10].
`CCOc1cc2ncc(C#N)c(Nc3ccc(F)c(Cl)c3)c2cc1NC(=O)CC1CCSS1` (stereo not given): the growth was -50.6% (active) in assay [1]; -50.9% (active) in [2]; -74.5% (active) in [3]; -66% (active) in assay [4]; -64.4% (active) in assay [5]; -15.3% (active) in [6]. The growth is -48.6% (active) in assay [7], -75.6% (active) in [8], 12.1% in [9] and -73.5% (active) in [10].
Take `CSc1ccc(-c2ccccc(=O)c2O)cc1`: the growth was 21.9% in [1]; 16.1% in assay [2]; 19.5% in [3]; 3.95% (active) in assay [4]; 2.89% (active) in assay [5]; 49.5% in assay [6]. The growth in assay [7] is 24.1%; in [8] it was 11.5%; in assay [9], 8.4% (active); in [10] it was 22.6%.
